{"source": "PubChem BioAssay (NCI)", "note": "Compounds without any hit were thinned out: in the full panel of roughly 83,000, 20% have a hit.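 Single-dose data. Exposure time 48 hours. Values below 10 considered active.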 Calls of active or inactive are those of the source."}
{"system": "HCT-116 colon", "assay": "NCI-60 one-dose screen, 48 h (100 = growth as untreated, 0 = no growth, -100 = all killed)", "settings": "10 µM unless noted", "method": "Growth inhibition of the HCT-116 human tumor cell line is measured as a screen for anti-cancer activity. Cells are grown in 96 well plates and exposed to the test compound for 48 hours. Compounds are tested at a single concentration, which is 10^-5 M for most compounds. The reported endpoint is percent growth (GI% or GIPRCNT), where numbers from 0 - 100% represent growth inhibition, and numbers from -100% - 0 represent cell death. For example, a value of 40 represents 60% growth inhibition. A value of 0 means no net growth occurred over the course of the experiment. A value of -40 indicates 40% of cells at the beginning of the experiment died by the end of the experiment. A value of -100 means all cells are dead at the end of the experiment.\nNCI-60 Human Tumor Cell Lines Screen was performed using the standard one-dose NCI protocol, which is described in more detail at https://dtp.cancer.gov/discovery_development/nci-60/default.htm.\nCompounds with GIPRCNT values below 10 were considered active. Activity score was based on GIPRCNT using the following formula: […]\nScore is 0 for GIPRCNT values of 100 or above, 50 for GIPRCNT values of 0, and 100 for GIPRCNT values of -100."}
{"compound": "Clc1ccc(Cn2cc(-c3nc4ccc(Br)nc4n3Cc3ccc(Cl)cc3)c3cccnc32)cc1", "growth": "84.1% (inactive)"}
{"compound": "N#CCCCCCn1c2ccccc2c2c3c(c4c5ccccc5n(CCCCCC#N)c4c21)C(=O)N(O)C3=O", "growth": "71.3% (inactive)"}
{"compound": "NC(Cc1ccc(O)cc1)C(=O)N/N=C/c1ccccc1O", "note": "(stereo not given)", "growth": "97.2% (inactive)"}
{"compound": "Cc1ccc2c(c1)c1nc3cc(C)c(C)cc3nc1n2CCN(C)C", "growth": "8.95% (active)"}
{"compound": "CC1(C)c2ccccc2C(=O)C1(Br)Cc1ccccc1", "note": "(stereo not given)", "growth": "54.9% (inactive)"}
{"compound": "COc1cc(NC(C)CN(CC(C)C)C(C)C)c2ncccc2c1", "note": "(stereo not given)", "growth": "88.6% (inactive)"}
{"compound": "NNC(=O)c1nc2ccccc2[nH]1", "growth": "91.3% (inactive)"}
{"compound": "COc1cc(OC)c2c(c1)c1nc3cc(C)c(C)cc3nc1n2CCN(C)C", "growth": "69.7% (inactive)"}
{"compound": "C=C(C)[C@@H]1CC[C@]2(C)CC[C@]3(C)[C@H](CC[C@@H]4[C@@]5(C)CCCNC(C)(C)[C@@H]5CC[C@]43C)[C@@H]12", "growth": "5.39% (active)"}
{"compound": "Cc1ccc(-c2ccc(/C=C(\\C#N)c3nc(-c4ccco4)cs3)o2)cc1", "growth": "98% (inactive)"}
{"compound": "CCCNc1nc(N(C)O)nc(N(C)O)n1", "growth": "5.06% (active)"}
{"compound": "C=C(C)[C@@H]1CC[C@]2(C(=O)OC)CC[C@]3(C)[C@H](CC[C@@H]4[C@@](C)(CC/C(N)=N/O)[C@H](C(=C)C)CC[C@]43C)[C@@H]12", "growth": "89.8% (inactive)"}
{"compound": "CCC(CC)C(=O)OC(C)COc1ccc(C(C)(C)C)cc1", "note": "(stereo not given)", "growth": "90.7% (inactive)"}
{"compound": "Cc1csc(Nc2nc(-c3ccc(Cl)cc3)nc(C(Cl)(Cl)Cl)n2)n1", "growth": "79.1% (inactive)"}
{"compound": "CC1c2ccccc2N(S(=O)(=O)c2ccccc2)C1C", "note": "(stereo not given)", "growth": "86.2% (inactive)"}
{"compound": "C=C(C)[C@@H]1CC[C@]2(CN)CC[C@]3(C)[C@H](CC[C@@H]4[C@@](C)(CCCN)[C@H](C(=C)C)CC[C@]43C)[C@@H]12", "growth": "50.1% (inactive)"}
{"compound": "CCSc1sc(-c2ccc(C)cc2)nc1[P+](c1ccccc1)(c1ccccc1)c1ccccc1", "growth": "-20.9% (active)"}
{"compound": "CC1(C)C(=O)/C(=C\\c2ccco2)C[C@]2(C)[C@H]3CC[C@@H]4[C@@H](C(=O)/C=C/c5ccco5)CC[C@@]4(C)[C@]3(C)CC[C@@H]12", "growth": "61.8% (inactive)"}
{"compound": "COc1ccc2c(c1)C(Br)=C(CCO)C2c1ccccc1", "note": "(stereo not given)", "growth": "57.3% (inactive)"}
{"compound": "CC(CNc1nc(Nc2ccc(Cl)c(Cl)c2)nc(C(Cl)(Cl)Cl)n1)N(C)C", "note": "(stereo not given)", "growth": "-88.7% (active)"}
{"compound": "C=C(C)[C@@H]1CC[C@]2(C)[C@H](CC=C3[C@@H]4CC(C)(C)CC[C@]4(C=O)CC[C@]32C)[C@@]1(C)CCCN", "growth": "22.9% (inactive)"}
{"compound": "COc1ccc2c(c1)c(-c1nc(-c3cn(C)c4ncccc34)cs1)cn2CCN", "growth": "80.5% (inactive)"}
{"compound": "c1ccc(-c2nc(Nc3ccc(-c4nc5ccccc5[nH]4)cc3)nc(N3CCOCC3)n2)cc1", "growth": "-81.5% (active)"}
{"compound": "CC(C)(C)c1ccc(OCCCCCCCN2CCNCC2)cc1", "growth": "-1.04% (active)"}
{"compound": "CCc1nnc(NC(=O)c2ccoc2COc2ccccc2)s1", "growth": "30.6% (inactive)"}
{"compound": "CN(C)c1ccc(N)c2ccccc12", "growth": "6.65% (active)"}
{"compound": "COc1ccc2c(c1)c(-c1nc(-c3c[nH]c4ncccc34)cs1)cn2C", "growth": "56.7% (inactive)"}
{"compound": "Cn1cc(-c2csc(-c3cn(CCCN4CCCCC4)c4ccc(Br)cc34)n2)c2cccnc21", "growth": "-89.5% (active)"}
{"compound": "COC(=O)C(Cc1ccccc1)n1cc(COc2nc(Cl)nc(Nc3ccc(Cl)cc3)n2)nn1", "note": "(stereo not given)", "growth": "100% (inactive)"}
{"compound": "COc1cc2nc(Cl)nc(Nc3cccc(C(=O)/C=C/c4ccc(F)cc4)c3)c2cc1OC", "growth": "-41.2% (active)"}
{"compound": "NCCNc1nc(-c2ccccc2)nc2nc(-c3ccccc3)oc12", "growth": "54.7% (inactive)"}
{"compound": "Cc1cc(N2CCOCC2)nc(N(CCCNc2ccnc3cc(Cl)ccc23)Cc2ccco2)n1", "growth": "7.37% (active)"}
{"compound": "C/C(=C(/c1ccccc1)c1ccc(N2C(=O)c3cccc4c(NCc5ccccc5)ccc(c34)C2=O)cc1)c1ccccc1", "growth": "87.1% (inactive)"}
{"compound": "CCOC(=O)C1OC1(c1ccccc1)c1ccccc1", "note": "(stereo not given)", "growth": "107% (inactive)"}
{"compound": "Cn1cccc1/C=C1/SC(=S)N(CCc2ccc(O)cc2)C1=O", "growth": "21.4% (inactive)"}
{"compound": "C/C(=N\\NC(=O)C(C)SC(C)C(=O)N/N=C(\\C)c1cccnc1)c1cccnc1", "note": "(stereo not given)", "growth": "110% (inactive)"}
{"compound": "C=C(C)[C@@H]1CC[C@]2(C)[C@H](CC[C@@H]3[C@H]4[C@H]5OC[C@@]4(CCC5(C)C)CC[C@]32C)[C@@]1(C)CCCN", "growth": "4.71% (active)"}
{"compound": "CC1=CC(=O)N(c2cccc3c(N4C(=O)C=C(C)C4=O)cccc23)C1=O", "growth": "17.8% (inactive)"}
{"compound": "Cn1cc(-c2nc(-c3c[nH]c4ncccc34)cs2)c2cc(Cl)ccc21", "growth": "32.2% (inactive)"}
{"compound": "CCOC(=O)N1CCN(CCCCOc2ccc(C(C)(C)CC)cc2)CC1", "growth": "70.8% (inactive)"}
